TRHR enhancer – TRH receptor (human) allosteric enhancement. TRHR cells, fluo-8 calcium fluorescence, EC20 TRH enhancement. AID 493056. 360,000 tested, 0.66% active. enhancement, % at 2 µM. P34981; in the data active = enhancement above about 30%
Target sequence (P34981 whole entry, looked up): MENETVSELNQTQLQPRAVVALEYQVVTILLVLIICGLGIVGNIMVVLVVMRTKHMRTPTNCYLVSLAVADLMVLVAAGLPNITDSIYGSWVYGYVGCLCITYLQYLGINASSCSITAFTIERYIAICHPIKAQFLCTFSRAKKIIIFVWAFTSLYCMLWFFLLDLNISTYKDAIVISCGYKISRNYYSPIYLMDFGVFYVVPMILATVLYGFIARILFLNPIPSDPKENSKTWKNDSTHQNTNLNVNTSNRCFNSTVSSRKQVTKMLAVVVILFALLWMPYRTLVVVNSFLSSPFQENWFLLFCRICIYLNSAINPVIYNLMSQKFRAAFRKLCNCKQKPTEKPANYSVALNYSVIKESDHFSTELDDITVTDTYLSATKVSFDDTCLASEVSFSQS
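Enhancer read-out: after compound pinning and an initial kinetic agonist-mode read, an EC20 of TRH (10 nM final) was injected and fluo-8 calcium signal (Ex 480/Em 530) followed at 1 s/cycle for 100 cycles in TRHR-expressing cells.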
D1 ag – agonists of human D1 dopamine receptor; AID 504660; activation, % at 2 µM; HEK293 T-REx D1 cells, calcium flux, agonist mode; 360,000 tested, 1% active; P21728
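Agonism was scored from calcium flux recorded over 180 s (1 read/s) after pintool compound addition, following a 10-cycle baseline. Cells were inducible force-coupled HEK293 TREx D1, plated overnight at 30 C and loaded with no-wash calcium dye.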
TRHR ag – agonists of human TRH receptor; AID 493084; P34981; TRHR cells, calcium flux fluo-8, FDSS agonist mode; 360,000 tested, 0.18% active; activation, % at 2 µM
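In this calcium-flux screen, cells bearing human TRHR are dye-loaded with fluo-8, baselined for 10 cycles, then exposed to library compounds; positive kinetic calcium responses during the agonist phase mark hits, with TRH as control.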
D1 antagonist – antagonists of human D1 dopamine receptor; P21728; HEK293 TREx D1 cells, calcium flux, dopamine EC80; active compounds read low; activity change, negative = inhibition, % at 10 µM; 360,000 tested, 3.2% active; AID 504652; in the data active = activity change below about -30%
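Using tetracycline-induced force-coupled D1 Hek293 cells and a calcium dye, signals were followed for 180 s after compound, then for 180 s after EC80 dopamine, to detect inhibitors.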
D1 PAM – human D1 dopamine receptor positive modulation. P21728. HEK293 TREx D1 cells, calcium flux, dopamine EC20 potentiation. potentiation, % at 10 µM. 360,000 tested, 0.036% active. AID 504651; in the data active = potentiation above about 30%
Numbers stand for hits; - = inactive; . = no result given. Most compounds without a hit are left out; they make up all but 4.7% or so of the library. Rule as the data show it, unless noted: active = activation above about 30%; inactive = the rest.

SMILES | TRHR enhancer | D1 ag | TRHR ag | D1 antagonist | D1 PAM
Cc1ccccc1-n1c2nc(=O)n(C)c(=O)c-2cc2ccccc21 | - | - | - | - | -
CCOc1ccc(CNC(=O)c2cccc(NC(=O)N3CCSc4ncccc43)c2)cc1OC | - | - | - | - | -
CCN(CC)CCOC(=O)c1ccc(NC(=O)c2cc3c(=O)n(CC)c4ccccc4c3s2)cc1 | - | - | - | - | -
C=CCOC(=O)C(=O)/C=C/c1c(C)n(C)n(-c2ccccc2)c1=O | - | - | - | -40 | -
COc1cccc(C(=O)Nc2cccc3ccccc23)c1OC | - | - | - | -35 | -
Cc1ccc(-n2ncc3c(NC4CCCC4)ncnc32)cc1 | - | - | - | - | -
CCOc1ncccc1C(=O)OCC(=O)Nc1ccc(C)c(S(=O)(=O)N(C)C)c1 | 36 | - | - | - | -
O=C(NNC(=O)c1ccccc1Cl)c1csc(N2CCOCC2)n1 | - | - | - | - | -
CCOc1ccc(NC(=O)CN2CCSc3ccc(S(=O)(=O)N4CCCC4)cc32)cc1 | - | - | - | - | -
CCOc1ccc(CNC(=O)c2c(C)nn(-c3ccc(F)cc3)c2-n2cccc2)cc1 | - | - | - | - | -
C#CCOc1ccc(-c2nnc(Nc3cccc(C)c3)c3ccccc23)cc1 | - | - | - | -45 | -
O=C(CSc1nc2ccsc2c(=O)n1Cc1ccc(F)cc1)NCc1ccc(Cl)cc1 | - | - | - | - | -
CCC1CN(C(=O)N2CCC(C(=O)O)CC2)c2cc(C)ccc2O1 (configuration not stated) | - | - | - | - | -
O=C(COC(=O)c1ccc([N+](=O)[O-])o1)Nc1cccc(S(=O)(=O)N2CCCCC2)c1 | - | - | - | -31 | -
Cc1cc(C(=O)NNC(=S)NC2CCCCC2)cs1 | - | - | - | - | -
COc1cc(CNCCNC(=O)c2nonc2N)ccc1OCc1ccc(Cl)cc1 | - | 69 | - | - | -
Cn1c(=O)nc2n(Cc3ccccc3)c3ccccc3cc-2c1=O | 30.7 | - | - | - | -
Cc1cc(C)c(OCCCNCc2ccccc2)c(Br)c1 | - | 37 | - | - | -
CN(CC(O)COc1ccc2ccccc2c1)C1CCCCC1 (configuration not stated) | - | 32 | - | - | -
CCC(=O)N1CCc2cc(S(=O)(=O)NC(Cc3ccccc3)C(=O)Nc3ccc(Cl)cc3)ccc21 (configuration not stated) | - | - | - | - | -
FC(F)(F)c1cccc(NC(=S)NC2CCCC2)c1 | - | - | - | -35.5 | -
Cc1c(NS(=O)(=O)N2CCCC2)c(=O)n(-c2ccccc2)n1C | - | - | - | -52.5 | -
COc1ccc(-n2ncc3c(NCCCn4ccnc4)ncnc32)cc1 | - | - | - | - | -
CCOC(=O)C1CCN(C(=O)CN2c3ccc(C(C)C)cc3-c3ccccc3S2(=O)=O)CC1 | - | - | - | - | -
Cc1ccc2c(c1)-c1onc(C(=O)N3CCN(c4cc(Cl)ccc4C)CC3)c1CO2 | - | - | - | - | -
SMILES | TRHR enhancer | D1 ag | TRHR ag | D1 antagonist | D1 PAM
CNC(=O)c1c(NC(=O)/C=C/c2ccccc2Cl)sc2c1CCC2 | - | - | - | - | -
CC1=CC(=O)C=C(C)C1=NOS(=O)(=O)c1ccccc1 | - | - | - | - | -
O=C(CSc1n[nH]c(-c2ccccn2)n1)Nc1ccccc1 | - | - | - | - | -
COc1cccc(N2CCN(C(=O)c3cccn3-c3nnc(N4CCCC4)s3)CC2)c1 | - | - | - | - | -
NC(=O)C1CCN(C(=O)Nc2csc3ccccc23)CC1 | - | - | - | -61 | -
CNCCCC1c2ccccc2C=Cc2ccccc21 | - | 43 | - | - | -
O=[N+]([O-])c1cc(CSC2=NCCN2)ccc1O | - | - | - | -55 | -
O=C(Nc1ccccc1C(=O)N1CCCC1)c1ccc(Cl)cc1Cl | - | - | - | - | -
COCCN(C(=O)C1=COCCO1)c1c(N)n(Cc2ccccc2)c(=O)[nH]c1=O | - | - | - | - | -
COc1ccc2c(c1)c1c(c(=O)n(-c3ccc(C)cc3)c(=O)n1CC(=O)N1CCCC1)n2C | - | - | - | - | -
COc1ccc(NC(=O)CCCc2nnc3n(C(C)C)c(=O)c4sccc4n23)cc1Cl | - | - | - | - | -
CN1CCN(Cn2cc(/C=C/C(=O)c3ccccc3)c3ccccc32)CC1 | - | - | - | - | -
CCn1c(C(=O)Nc2c(C)cccc2C)cc2sc(Cl)cc21 | - | - | - | -42 | -
CC[n+]1c(/C=C/N(C)c2ccccc2)oc2ccc(Cl)cc21 | - | - | - | - | -
CCCCn1c(CNC(=O)CCC)nc2ccccc21 | - | - | - | -33.6 | -
COc1ccccc1Cc1nc2ccccc2nc1SCC(=O)N1CCC(C)CC1 | - | - | - | - | -
CC(=O)c1cc(-c2ccc(F)cc2)n(CCC(=O)Nc2nc3c(C)cccc3s2)c1C | - | - | - | - | -
CS(=O)(=O)N(CC(=O)NCCc1ccccc1)C1CCCCC1 | 40 | - | - | . | -
CCOc1ccc(-n2c(=O)c3sccc3n(CC(=O)NC3CCCCC3)c2=O)cc1 | 39 | - | - | - | -
O=C(NC1=NCCS1)c1cc(-c2ccccc2)nn1-c1ccccc1 | - | - | - | -47.0 | -
COc1ccc(CCNC(=O)CCc2cn(Cc3ccccc3Cl)c3ccccc23)c(OC)c1 | - | - | - | -36 | -
COc1ccc(C(=O)n2nc(-c3ccco3)nc2N)cc1OC | - | - | - | - | -
CC(C)(C)S(=O)(=O)c1cnc(-c2ccc(Cl)cc2)nc1N | - | - | - | - | -
N#CC1=C(N)Oc2ccc3ccc(O)cc3c2C1c1cccnc1 (configuration not stated) | - | - | - | -76.0 | -
Cc1cc(OCCCn2c(CCNC(=O)C3CCCCC3)nc3ccccc32)ccc1Cl | - | 44.3 | - | - | -
C/C(=N\Nc1ccc([N+](=O)[O-])cc1)c1ccc(N2CCOCC2)cc1 | - | 38.9 | - | - | -

High-throughput results deposited in PubChem by National Center for Advancing Translational Sciences (NCATS).
